Results taken from PubChem BioAssay (EPA / NIEHS).
Calls of active or inactive are those of the source. How the source made its calls: active means hit-call score of the fitted dose curve at least 0.9, where 1 is the maximum; inactive means score below 0.9.

Tested on: not listed separately
Assay: ATG_CRE_CIS: Attagene CIS-FACTORIAL HepG2 Assay for human cAMP Responsive Element (CRE) binding protein 3 (AID 2282926)
Details: HepG2 CRE cis-reporter, Attagene multiplexed mRNA; actives raise or lower the signal
How it was run: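 Capillary electrophoresis of 6-FAM-labelled, HpaI-digested PCR products quantified reporter transcripts. These came from HepG2 transiently transfected with cis-element reporters and exposed to test chemicals for 24 hours, with DMSO defining baseline activity.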

Structure (SMILES)	AC50	outcome
CNC(=O)Oc1cccc2c1OC(C)(C)O2	50 µM (active)	–
CSC1=N[C@@](C)(c2ccccc2)C(=O)N1Nc1ccccc1	4.24 µM (active)	–
CC(C)=CC1C(C(=O)OCN2C(=O)C3=C(CCCC3)C2=O)C1(C)C (stereo not drawn)	38.4 µM (active)	–
CC[C@H](C)[C@H]1O[C@]2(C=C[C@@H]1C)C[C@@H]1C[C@@H](C/C=C(\C)[C@@H](O[C@H]3C[C@H](OC)[C@@H](O[C@H]4C[C@H](OC)[C@@H](NC)[C@H](C)O4)[C@H](C)O3)[C@@H](C)/C=C/C=C3\CO[C@@H]4[C@H](O)C(C)=C[C@@H](C(=O)O1)[C@]34O)O2	–	inactive
N#CSCSC#N	–	inactive
COP(=O)(OC)C(O)C(Cl)(Cl)Cl (stereo not drawn)	32 µM (active)	–
Cc1ccn2nc(S(=O)(=O)Nc3c(F)cccc3F)nc2n1	–	inactive
CCC(CC)Nc1c([N+](=O)[O-])cc(C)c(C)c1[N+](=O)[O-]	–	inactive
CCCCOC(=O)c1ccccc1C(=O)O	–	inactive
CCCOc1nn(C(=O)NS(=O)(=O)c2ccccc2C(=O)OC)c(=O)n1C	–	inactive
C[N+]1(C)CCCCC1	–	inactive
CC(C)N(C(=O)SCC(Cl)=C(Cl)Cl)C(C)C	15.6 µM (active)	–
CCOP(=S)(OCC)Oc1ccc2c(C)c(Cl)c(=O)oc2c1	–	inactive
CCc1cccc(CC)c1N(COC)C(=O)CCl	3.04 µM (active)	–
CCOC(=O)COc1cc(-c2nn(C)c(OC(F)F)c2Cl)c(F)cc1Cl	–	inactive
CCOP(=O)(OCC)Oc1cc(C)nc(C(C)C)n1	–	inactive

Target: CCAAT/enhancer-binding protein beta (Homo sapiens) (UniProt P17676)
Sequence (P17676 whole entry, looked up): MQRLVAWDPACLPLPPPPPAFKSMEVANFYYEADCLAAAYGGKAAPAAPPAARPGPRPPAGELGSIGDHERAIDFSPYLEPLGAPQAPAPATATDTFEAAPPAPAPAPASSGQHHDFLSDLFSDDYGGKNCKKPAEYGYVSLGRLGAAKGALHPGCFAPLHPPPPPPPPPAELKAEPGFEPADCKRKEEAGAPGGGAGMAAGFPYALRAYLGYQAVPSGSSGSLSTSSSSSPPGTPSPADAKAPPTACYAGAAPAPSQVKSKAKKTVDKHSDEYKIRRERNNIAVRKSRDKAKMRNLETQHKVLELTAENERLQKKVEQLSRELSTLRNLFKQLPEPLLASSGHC
Assay: ATG_C_EBP_CIS: Attagene CIS-FACTORIAL HepG2 Assay for human CCAAT/Enhancer Binding Protein (C/EBP) beta (AID 2282927)
Details: HepG2 Attagene cis-factorial transcription factor reporter; actives raise or lower the signal
How it was run: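 HepG2 transiently transfected with multiplexed reporter units under cis-regulatory promoters reporting endogenous C/EBPb activity. After 24 h exposure, reporter mRNA assayed by RT-PCR, fluorescent labelling, HpaI digestion and capillary electrophoresis; bidirectional fitting versus DMSO.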

Structure (SMILES)	outcome	AC50
CN1COCN(Cc2cnc(Cl)s2)C1=N[N+](=O)[O-]	inactive	–
O=C(O)c1cc(Oc2ccc(C(F)(F)F)cc2Cl)ccc1[N+](=O)[O-]	inactive	–
Nc1c(Cl)cc([N+](=O)[O-])cc1Cl	–	73.8 µM (active)
CSc1nc(NC(C)C)nc(NC(C)C)n1	inactive	–
COP(=O)(NC(C)=O)SC (stereo not drawn)	inactive	–
CCOP(=S)(OCC)OC(Cl)C(Cl)(Cl)Cl (stereo not drawn)	–	30.3 µM (active)
COc1cc(OC)nc(Sc2cccc(Cl)c2C(=O)O)n1	inactive	–
CC1=NNC(=O)N(/N=C/c2cccnc2)C1	inactive	–
CCC(=O)Nc1ccc(Cl)c(Cl)c1	inactive	–
COc1cccc(C(=O)NN(C(=O)c2cc(C)cc(C)c2)C(C)(C)C)c1C	inactive	–
CCCSP(=O)(OCC)Oc1ccc(Br)cc1Cl (stereo not drawn)	–	1.81 µM (active)
COc1ccc(C(=CC(=O)N2CCOCC2)c2ccc(Cl)cc2)cc1OC	–	5.02 µM (active)
S=C1NCCN1	inactive	–
CC(C)[C@H](C(=O)O[C@H](C#N)c1cccc(Oc2ccccc2)c1)c1ccc(Cl)cc1	inactive	–
CCOP(=S)(OCC)Oc1ccc([N+](=O)[O-])cc1	–	13.5 µM (active)
Nc1nc(N)nc(NC2CC2)n1	inactive	–
CCCSP(=O)(OCC)SCCC	inactive	–
FC(F)C(F)(F)OCC(Cn1cncn1)c1ccc(Cl)cc1Cl (stereo not drawn)	inactive	–

Structure (SMILES)	outcome	AC50
CC1(C(=O)Nc2ccc(O)c(Cl)c2Cl)CCCCC1	inactive	–
CN(C)[C@@H]1C(=O)C(C(N)=O)=C(O)[C@@]2(O)C(=O)C3=C(O)c4c(O)cccc4[C@@](C)(O)[C@H]3[C@H](O)[C@@H]12	inactive	–
CNC(=O)Oc1cccc2c1OC(C)(C)O2	–	19.3 µM (active)
CSC1=N[C@@](C)(c2ccccc2)C(=O)N1Nc1ccccc1	–	6.21 µM (active)
CC(C)=CC1C(C(=O)OCN2C(=O)C3=C(CCCC3)C2=O)C1(C)C (stereo not drawn)	–	10.9 µM (active)
CC[C@H](C)[C@H]1O[C@]2(C=C[C@@H]1C)C[C@@H]1C[C@@H](C/C=C(\C)[C@@H](O[C@H]3C[C@H](OC)[C@@H](O[C@H]4C[C@H](OC)[C@@H](NC)[C@H](C)O4)[C@H](C)O3)[C@@H](C)/C=C/C=C3\CO[C@@H]4[C@H](O)C(C)=C[C@@H](C(=O)O1)[C@]34O)O2	inactive	–
N#CSCSC#N	inactive	–
COP(=O)(OC)C(O)C(Cl)(Cl)Cl (stereo not drawn)	–	50 µM (active)
Cc1ccn2nc(S(=O)(=O)Nc3c(F)cccc3F)nc2n1	inactive	–
CCC(CC)Nc1c([N+](=O)[O-])cc(C)c(C)c1[N+](=O)[O-]	inactive	–
CCCCOC(=O)c1ccccc1C(=O)O	inactive	–
CCCOc1nn(C(=O)NS(=O)(=O)c2ccccc2C(=O)OC)c(=O)n1C	inactive	–
C[N+]1(C)CCCCC1	inactive	–
CC(C)N(C(=O)SCC(Cl)=C(Cl)Cl)C(C)C	–	10.8 µM (active)
CCOP(=S)(OCC)Oc1ccc2c(C)c(Cl)c(=O)oc2c1	inactive	–
CCc1cccc(CC)c1N(COC)C(=O)CCl	–	3.69 µM (active)
CCOC(=O)COc1cc(-c2nn(C)c(OC(F)F)c2Cl)c(F)cc1Cl	inactive	–
CCOP(=O)(OCC)Oc1cc(C)nc(C(C)C)n1	inactive	–

Tested on: not listed separately
Assay: ATG_CMV_CIS: Attagene CIS-FACTORIAL HepG2 Assay for human CMV (Internal Marker) (AID 2282928);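 further: endpoint acts as a background internal control marker rather than a target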
Details: HepG2 CMV promoter reporter, transcription factor profiling; actives raise or lower the signal
How it was run: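 Reporter transcripts from transfected HepG2 cells are isolated after 24 h of chemical dosing, reverse-transcribed and amplified. Fragments labeled with 6-FAM are cut with HpaI and quantified by capillary electrophoresis; DMSO defines baseline.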

Structure (SMILES)	outcome	AC50
CN1COCN(Cc2cnc(Cl)s2)C1=N[N+](=O)[O-]	inactive	–
O=C(O)c1cc(Oc2ccc(C(F)(F)F)cc2Cl)ccc1[N+](=O)[O-]	inactive	–
Nc1c(Cl)cc([N+](=O)[O-])cc1Cl	–	50 µM (active)
CSc1nc(NC(C)C)nc(NC(C)C)n1	inactive	–
COP(=O)(NC(C)=O)SC (stereo not drawn)	inactive	–
CCOP(=S)(OCC)OC(Cl)C(Cl)(Cl)Cl (stereo not drawn)	–	71.1 µM (active)
COc1cc(OC)nc(Sc2cccc(Cl)c2C(=O)O)n1	inactive	–
CC1=NNC(=O)N(/N=C/c2cccnc2)C1	inactive	–
CCC(=O)Nc1ccc(Cl)c(Cl)c1	–	22.9 µM (active)
COc1cccc(C(=O)NN(C(=O)c2cc(C)cc(C)c2)C(C)(C)C)c1C	inactive	–
CCCSP(=O)(OCC)Oc1ccc(Br)cc1Cl (stereo not drawn)	–	3.92 µM (active)
COc1ccc(C(=CC(=O)N2CCOCC2)c2ccc(Cl)cc2)cc1OC	–	2.48 µM (active)
S=C1NCCN1	inactive	–
CC(C)[C@H](C(=O)O[C@H](C#N)c1cccc(Oc2ccccc2)c1)c1ccc(Cl)cc1	inactive	–
CCOP(=S)(OCC)Oc1ccc([N+](=O)[O-])cc1	inactive	–
Nc1nc(N)nc(NC2CC2)n1	inactive	–
CCCSP(=O)(OCC)SCCC	inactive	–
FC(F)C(F)(F)OCC(Cn1cncn1)c1ccc(Cl)cc1Cl (stereo not drawn)	–	16.2 µM (active)

Structure (SMILES)	outcome	AC50
CC1(C(=O)Nc2ccc(O)c(Cl)c2Cl)CCCCC1	inactive	–
CN(C)[C@@H]1C(=O)C(C(N)=O)=C(O)[C@@]2(O)C(=O)C3=C(O)c4c(O)cccc4[C@@](C)(O)[C@H]3[C@H](O)[C@@H]12	inactive	–
CNC(=O)Oc1cccc2c1OC(C)(C)O2	–	35.9 µM (active)
CSC1=N[C@@](C)(c2ccccc2)C(=O)N1Nc1ccccc1	inactive	–
CC(C)=CC1C(C(=O)OCN2C(=O)C3=C(CCCC3)C2=O)C1(C)C (stereo not drawn)	inactive	–
CC[C@H](C)[C@H]1O[C@]2(C=C[C@@H]1C)C[C@@H]1C[C@@H](C/C=C(\C)[C@@H](O[C@H]3C[C@H](OC)[C@@H](O[C@H]4C[C@H](OC)[C@@H](NC)[C@H](C)O4)[C@H](C)O3)[C@@H](C)/C=C/C=C3\CO[C@@H]4[C@H](O)C(C)=C[C@@H](C(=O)O1)[C@]34O)O2	inactive	–
N#CSCSC#N	inactive	–
COP(=O)(OC)C(O)C(Cl)(Cl)Cl (stereo not drawn)	–	22.1 µM (active)
Cc1ccn2nc(S(=O)(=O)Nc3c(F)cccc3F)nc2n1	inactive	–
CCC(CC)Nc1c([N+](=O)[O-])cc(C)c(C)c1[N+](=O)[O-]	inactive	–
CCCCOC(=O)c1ccccc1C(=O)O	inactive	–
CCCOc1nn(C(=O)NS(=O)(=O)c2ccccc2C(=O)OC)c(=O)n1C	inactive	–
C[N+]1(C)CCCCC1	inactive	–
CC(C)N(C(=O)SCC(Cl)=C(Cl)Cl)C(C)C	inactive	–
CCOP(=S)(OCC)Oc1ccc2c(C)c(Cl)c(=O)oc2c1	inactive	–
CCc1cccc(CC)c1N(COC)C(=O)CCl	inactive	–
CCOC(=O)COc1cc(-c2nn(C)c(OC(F)F)c2Cl)c(F)cc1Cl	inactive	–
CCOP(=O)(OCC)Oc1cc(C)nc(C(C)C)n1	inactive	–
